# In PubChem BioAssay (NCI):
# The panel holds about 83,000 compounds, 20% with a hit somewhere; the sample as a whole holds those more often.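 For each line, cells grew in 96-well plates with the test compound present at a single concentration for 48 hours.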 A number with no mark means an inactive call. The source made the active and inactive calls. Rule for the calls: active = growth percent below 10; inactive = the rest.
# Test system: SNB-75 CNS
# Experiment: NCI-60 one-dose screen, 48 h (100 = growth as untreated, 0 = no growth, -100 = all killed)
# Details: 10 µM unless noted
row,Compound,growth
1,O=Cc1ccc([N+](=O)[O-])s1,85.8%
2,CC(C)(C)n1cc(-c2ccnc(NCCCNS(=O)(=O)c3ccc(F)cc3)c2)c(-c2cccc(F)c2)n1,85%
3,O=C1C(Cl)=C(Nc2ccc(O)cc2)C(=O)N1Cc1ccc(Cl)cc1,59%
4,COc1cc(CNC(=O)CCCC/C=C/C(C)C)ccc1OCc1nnc(Nc2ccc([N+](=O)[O-])cc2)o1,48.7%
5,O=C(N/N=C/c1ccc(F)cc1)c1ccc(C(F)(F)F)nc1Nc1cccc(C(F)(F)F)c1,0.243% (active)
6,C=C(C)[C@@H]1CC[C@]2(C(=O)NCCNCCN)CC[C@]3(C)[C@H](CC[C@@H]4[C@@]5(C)C/C(=C/c6ccncc6)C(=O)C(C)(C)[C@@H]5CC[C@]43C)[C@@H]12,78.1%
7,O=C(COc1ccc(-c2nc3ccccc3[nH]2)cc1)N=Nc1c(O)[nH]c2ccc(Cl)cc12,103%
8,C/C(=N/O)c1ccc(F)cc1,123%
9,COc1ccc(C2=Nc3c/c(=C\c4c(O)[nH]c5ccc(Cl)cc45)ccc3=N2)cc1,36.2%
10,CCOC(=O)c1cnc2ccccc2c1Cl,78.2%
11,CCCc1cc(NC)nc(S(=O)(=O)CC)n1,88.6%
12,COc1ccc(/C=C2\C(=O)N=C3N2NC(c2cc(Br)ccc2O)C=C(C)N3c2ccccc2)cc1 (stereo not given),99%
13,O=S(=O)(NCCNc1nccc(-c2c(-c3cccc(F)c3)nc3occn23)n1)c1ccc(Br)cc1,78.4%
14,CCn1cc(C(=O)N/N=C/c2cccs2)c(=O)c2cc(F)c(N3CCNC(C)C3)c(F)c21 (stereo not given),88.5%
15,Cn1c(=O)c2[nH]c(N/N=C/c3ccccc3Br)nc2n(C)c1=O,97.6%
16,CCCCCCNC(=O)Oc1ccc(/C(=C(/C)Cc2ccc(OC)cc2)c2ccc(OCCCN(C)C)cc2)cc1,65.9%
17,O=C(OCc1ccc2cccc(O)c2n1)N1CCN(C(=O)c2cc3cc(F)ccc3[nH]2)CC1,-45.2% (active)
18,CC(=O)[C@@H]1CCC=C2CC[C@]3(C)[C@@H](CC[C@@H]4[C@@]5(C)CCCNC(C)(C)[C@@H]5CC[C@]43C)[C@H]21,23.5%
19,O=c1oc2ccc([N+](=O)[O-])cc2cc1Br,86.6%
20,S=C(Nc1ccc(-c2nc(N3CCOCC3)c3cccn3n2)cc1)Nc1cccnc1,36.5%

row,Compound,growth
1,O=C1/C(=C/c2ccc(-c3ccc(Br)cc3)o2)SC(=S)N1CCc1ccc(O)cc1,37.9%
2,CCOC(=O)CSc1ncnc2c1c(-c1ccccc1)c(-c1ccccc1)n2-c1ccc(C)cc1,87.8%
3,CCNc1cc(-c2cccc(OC(F)(F)F)c2)nc2ccc(N3CCCC3)cc12,82.3%
4,CCCCNC(=O)Oc1ccc(/C(=C(/CC)Cc2ccccc2)c2ccc(OCCN3CCCCCC3)cc2)cc1,61.2%
5,COc1ccc(-c2nc3c(c(-c4ccccc4)nn3-c3ccccc3)c(-c3ccc(N4CCOCC4)cc3)c2C#N)cc1,105%
6,COc1cc(-c2csc(NC(=O)c3cc(-n4cnc(C)c4)cc(C(F)(F)F)c3)n2)cc(OC)c1OC,78.6%
7,COc1cc(CNS(=O)(=O)c2ccc(C)cc2)ccc1OCc1cn(-c2ccc(Br)cc2)nn1,87%
8,Nc1ncnc2c1N=C(c1ccc3c(c1)OCO3)CC(c1ccc([N+](=O)[O-])cc1)N2 (stereo not given),59.5%
9,COc1ccc(-c2nc3c(c(-c4ccccc4)nn3-c3ccccc3)c(-c3ccc(N4CCN(C)CC4)cc3)c2C#N)cc1,106%
10,CCOC(=O)C(=Cc1cccc(Cl)c1)C(=O)OCC,35.3%
11,O=C1NC(=O)c2c1c1c3ccccc3ccc1c1[nH]c3ccc(Br)cc3c21,22.8%
12,CC1(c2ccccc2O)NN=C(/N=C/c2cccc([N+](=O)[O-])c2)N1C(Cc1c[nH]c2ccccc12)C(=O)O (stereo not given),92.3%
13,CCOP(=O)(OCC)c1nc(-c2ccccc2)oc1NCc1cccnc1,92.9%
14,CCOC(=O)c1cn2ncnc(Oc3ccc(NC(=O)NC4CCCCC4)c(Cl)c3)c2c1C,0.475% (active)
15,COC(=O)c1cc(-c2ccccc2)[nH]c1N/N=C/c1c(Cl)cccc1Cl,0.903% (active)
16,COc1ccc(-c2nnc(-c3ccc4c(c3)nc(-c3ccncc3)n4C3CCCCC3)o2)cc1,72.2%
17,CC(C)(C)c1cc(-c2nc3ccc(N4CCN(S(C)(=O)=O)CC4)cc3[nH]2)cc(C(C)(C)C)c1O,73.8%
18,CCCCN1C(=O)/C(=c2\sc3n(c2=O)C2C(NN=3)N(CC)C(=O)N2CC)c2ccccc21 (stereo not given),-17.6% (active)
19,N#Cc1nn(-c2cc(=O)[nH]c3ccc(Cl)cc23)c(N)c1C#N,113%
20,Cc1ccc(-n2c(=S)[nH]c3sc4c(c3c2=O)CCC(=O)C4)cc1,28.1%
